# Sampled rows, rich in hits. Any-hit rate of the full collection: about 1.7%.
# GLP-1R inv ag: acts as inverse agonist at human GLP-1 receptor; Potency, µM (series often up to 38.3 µM), inactives show at the highest dose activity change, negative = inhibition, actives largely listed as inhibitors; HEK293 GLP-1R CRE-luciferase, luminescence, 24 h; GLP-1R form is constitutively active; P43220; 410,000 compounds, 1.6% hits; note: % is set by controls: 0 for no effect and ±100 for the full control effect; nearly all actives have a fitted effect of over 55% in size
# Target sequence (P43220 whole entry, looked up): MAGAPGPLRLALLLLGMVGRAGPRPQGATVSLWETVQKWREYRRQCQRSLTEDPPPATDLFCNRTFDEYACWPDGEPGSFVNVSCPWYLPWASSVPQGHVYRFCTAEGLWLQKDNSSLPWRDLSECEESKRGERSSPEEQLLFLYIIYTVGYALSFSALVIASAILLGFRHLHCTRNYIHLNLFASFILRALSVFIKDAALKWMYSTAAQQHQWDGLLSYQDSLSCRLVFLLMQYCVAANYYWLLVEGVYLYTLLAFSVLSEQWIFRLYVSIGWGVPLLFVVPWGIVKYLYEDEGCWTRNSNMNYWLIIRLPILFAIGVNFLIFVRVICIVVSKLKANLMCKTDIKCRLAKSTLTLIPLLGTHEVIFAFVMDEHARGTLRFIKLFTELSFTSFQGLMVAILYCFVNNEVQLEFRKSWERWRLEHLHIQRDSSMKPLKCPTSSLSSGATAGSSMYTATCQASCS
#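 Inverse agonists were sought by their lowering of basal cAMP reporter luciferase output in HEK293 cells stably carrying constitutively active human GLP-1R, after 24 h compound treatment.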
# GLP-1R agonist: activates the human GLP-1 receptor; 380,000 compounds, 0.007% hits; Potency, µM (series often up to 45.6 µM), for inactives: top-dose activation, usual class: activators; P43220; HEK293 GLP-1R CRE-luciferase, luminescence, 4-6 h; cells express a hypersensitive GLP-1R form; AID 624172; note: % of control where 0% means no effect
# GLP1R cytotox: cytotoxic in the GLP-1 receptor inverse agonist counter-screen. HEK293 cAMP-luciferase reporter cells, luminescence, 24 h. 410,000 compounds, 0.13% hits. Potency, µM (top dose mostly 38.3 µM), inactives show at the highest dose activity change, negative = inhibition, hits mostly inhibitors;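 note: loss of luciferase light is scored as toxicity; % is set by controls: 0 for no effect and ±100 for the full control effect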
#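 Compound-treated cells are incubated 24 hr at 37 deg C under 5% CO2 after a 12 hour attachment period, then luciferase detection reagent is added and luminescence is measured following 12 min at room temperature; lowered signal indicates toxicity.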
# * = called active by the depositor; ? = inconclusive; · = no result shown; [ ] = dose if it differs, or a comment. Calls come from the whole dose curve; as a rule, active = well fitted curve in the direction sought with a large enough effect; inconclusive = small, poorly fitted or top-dose-only effect, or another doubt; inactive = no such curve, though single readings can be large; an effect the other way counts as inactive or inconclusive. Potency is the fitted concentration of half-maximal effect.
SMILES,GLP-1R inv ag,GLP-1R agonist,GLP1R cytotox
CCC(Oc1ccccc1)C(=O)NC1CCSC1=O (stereo not drawn),3%,4%,17%
COC(=O)c1cc(NC(=O)CCc2c(C)nc3nc(C)nn3c2C)cc(C(=O)OC)c1,30%,-4%,2%
COc1ccc(Nc2nc3ccccc3nc2NS(=O)(=O)c2ccc(Cl)cc2)cc1OC,-29%,0%,-15%
COc1ccc(C(=O)N(c2ccc(OC)cc2)S(=O)(=O)c2ccc3c(c2)n(C)c(=O)n3C)cc1,13%,·,-2%
COc1ccc(CNCc2ccc(OC)c3ccccc23)cc1,?,12%,-3%
CCCCCNC(=O)C(CCc1ccccc1)n1c(=O)c(-c2cc3ccccc3[nH]2)nc2ccccc21 (stereo not drawn),3.5µM*,·,388%
CCOc1ccc(CCNC(c2cccc(Cl)c2)c2nnc(-c3ccccc3)o2)cc1OCC (stereo not drawn),?,·,-9%
COc1ccc(C(=O)NCCN(C)C)c2nc3ccccc3cc12,?,-23%,?
CCC(C)N(C)Cc1cccc(C2(O)CCN(S(=O)(=O)c3ccc(F)c(C)c3)CC2)c1 (stereo not drawn),2.5µM*,1%,?
CC(=O)c1cccc(NC(=O)c2cnn3ccccc23)c1,-13%,8%,1%
C(=C\c1ccc2ccccc2n1)/c1ccccc1,10µM*,-2%,-15%
CCOc1ccc(CCN2C(=S)N([C@@H](CC(C)C)CN3CCCC3CN3C(=S)NC[C@@H]3Cc3ccc(O)cc3)C[C@@H]2Cc2ccc(O)cc2)cc1 (stereo partly drawn),?,-1%,-21%
CC1(c2ccc(OC(F)F)cc2)NC(=O)N(CC(=O)Nc2ccc(OC(F)F)cc2)C1=O (stereo not drawn),10µM*,2%,5%
COc1cccc(C(=O)NCCc2csc(-c3ccc(Cl)cc3)n2)c1,?,·,-6%
COc1cc2nc(N3CCNCC3)nc(N)c2cc1OC,-15%,-6%,?
O=C(COC(=O)/C=C/c1ccc(OC(F)F)cc1)Nc1cccc(S(=O)(=O)N2CCOCC2)c1,?,6%,-10%
COc1ccccc1N1CCN(C(=O)c2cnc(N3CCOCC3)c3ccccc23)CC1,?,·,-16%
Cc1nc2c(-c3ccccc3)c(C)nn2c(C)c1CCC(=O)NCc1ccco1,7%,12%,26%
CNCCC=C1c2ccccc2CCc2ccccc21,6.3µM*,11%,-18%
O=C(Nc1ccccc1Cc1ccccc1)c1oc2ccccc2c1COc1ccccc1,4.5µM*,-5%,78%
O=C(C[C@H]1C(=O)N(CCc2ccccc2)C[C@@H]1Cc1ccccc1)Nc1ccc(Br)cc1,7.9µM*,-6%,-24%
NC(=S)N/N=C/c1cccc(/C=N/NC(N)=S)c1,51%,11%,-11%
COc1ccccc1OCC(=O)NNC(=O)C1CCN(c2ncnc3sc(C)c(C)c23)CC1,?,-5%,-16%
CC1=C(CO)C(=O)OC([C@@H](C)C2CC[C@H]3C4C[C@H]5O[C@]56[C@@H](O)C=CC(=O)[C@]6(C)C4CC[C@]23C)C1 (stereo partly drawn),10%,-19%,13µM*
CCOc1ccccc1N1CCN(c2nc3ccccc3nc2C(C#N)C(=O)OC(C)C)CC1 (stereo not drawn),5µM*,2%,-10%
SMILES,GLP-1R inv ag,GLP-1R agonist,GLP1R cytotox
Cc1ccsc1/C=N/Nc1nc(=O)[nH]nc1C,3.5µM*,0%,?
COC(=O)c1c(-c2ccc(Cl)cc2)noc1N1CCN(c2ccccc2OC)CC1,0%,·,-7%
Cc1ccc(-c2nc(SCC(=O)Nc3cc(S(=O)(=O)N4CCCCC4)ccc3Cl)n[nH]2)cc1,10µM*,14%,?
CC(C)(C)OC(=O)N(Cc1ccccc1)Cc1ccccc1OCc1cccc(NC(=O)c2ccccc2)c1,?,-4%,1%
N#C/C(=C(/O)COC(=O)CSc1ccc2ccccc2c1)c1nc2ccccc2[nH]1,7.9µM*,-17%,?
CCOC(=O)c1ccc(NC(=O)C2(c3ccc(OC)cc3)CCOCC2)cc1,?,1%,-23%
CC(C)Cn1c(=O)c2ccccc2n2c(CCC(=O)NCc3ccccc3Cl)nnc12,2%,·,10%
Cc1cc(C)c2sc(N(CCCN(C)C)C(=O)CN3C(=O)c4ccccc4C3=O)nc2c1,?,10%,?
CCN(C(=O)c1ccc(NC(=O)C2CCCCC2C(=O)O)cc1)c1ccccc1 (stereo not drawn),-3%,2%,-20%
O=C(CSCc1ccc(F)cc1)N1CCc2c([nH]c3ccccc23)C1c1ccc(Cl)cc1 (stereo not drawn),?,·,-9%
CCOC(=O)C1(CCOc2ccccc2)CCN(Cc2nccn2CC)CC1,10µM*,20%,?
C[C@H](O)[C@@H]1C(=O)N2C(C(=O)O)=C(SCCN=CN)C[C@@H]12,·,-6%[19.8 µM],·
O=C1CC(c2ccc3c(c2)OCCO3)Oc2ccccc21 (stereo not drawn),?,2%,-5%
CCC(=O)N1c2ccc(S(=O)(=O)NCCc3ccccc3)cc2CC1C (stereo not drawn),5%,22%,?
CC(C)NC(=O)C1(C)CN(S(C)(=O)=O)CC(=O)N1Cc1cccc(F)c1 (stereo not drawn),12%,·,-5%
Cc1cc(Cl)ccc1OCCCC(=O)N1CCN(S(=O)(=O)c2ccccc2)CC1,10µM*,3%,-21%
O=C(Nc1ccc(F)cc1)c1cccnc1NCCc1ccccc1,?,6%,-6%
CC(C)CNC(=O)C1(C)CCCN1C(=O)c1cccnc1 (stereo not drawn),-14%,-1%,3%
CC(=O)N1c2nc(C(C)C)nn2C2(CCCCC2)[C@@H]2CCCC[C@@H]21,-20%,·,-1%
O=C1C=C(c2ccc3cc[nH]c3c2)C[C@@H](c2ccc3c(c2)OCO3)C1,-6%,24%,3%
COc1cccc(-c2cc3nc(C)c(C)c(N4CCN(C(=O)c5ccoc5)CC4)n3n2)c1,18%,12%,-31%
N#Cc1c(-c2ccc(Cl)cc2)c(-c2ccc(Cl)cc2)nn(CCOC(=O)CCC(=O)O)c1=O,?,11%,?
COc1ccc(C(=O)N/C(=C\c2cn(C)c3ccccc23)C(=O)NCCCN2CCOCC2)cc1OC,12%,4%,0%
OCCN(CCO)c1cc2c3ccccc3ccc2c2ccccc12,10µM*,13%,-3%
Cc1ccc(O)c(CN(C)Cc2cc(C)ccc2O)c1,13µM*,6%,-21%
SMILES,GLP-1R inv ag,GLP-1R agonist,GLP1R cytotox
Cc1cccc(CNC(=O)c2cnc3sc(N4CCOCC4)nn3c2=O)c1,7%,·,0%
COc1cccc(CNC(=O)CN2C(=O)COc3ccc(S(=O)(=O)N4CCC(C)CC4)cc32)c1,-25%,1%,-13%
COc1ccc(/C=N/NC(=O)c2ccc(NC(C)=O)cc2)cc1COc1ccc(F)cc1F,0%,9%,1%
Cc1cc2c(cc1C)-n1nnnc1C(N1CCCC1)C(=O)N2 (stereo not drawn),-11%,·,-11%
CN(C(=O)CSc1ncnc2sccc12)C1CCCCC1,-7%,17%,-20%
COc1ccc2ccccc2c1/C=N/NC(=S)Nc1cc(S(=O)(=O)N2CCOCC2)ccc1N1CCOCC1,45%,-3%,-7%[1.53 µM]
O=C(Cc1c[nH]c2ccccc12)N1CCN(S(=O)(=O)c2cccc(Cl)c2Cl)CC1,10µM*,-3%,?
COC(=O)c1cccc(NC(=O)c2onc3c2CCCC3)c1,-19%,0%,0%[1.53 µM]
CCCCCc1ccc(OCCC[n+]2ccccc2)c(CCCCC)c1,7.9µM*,1%,?
Cc1ccc(S(=O)(=O)N(Cc2ccccc2F)C(=O)N2CCN(C)CC2)cc1,15%,-12%,2%
COc1ccc2c(Cl)c(-c3nnc(SCC(=O)c4ccccc4)n3C)sc2c1,11µM*,-2%,-25%

# Source: PubChem BioAssay
